Reference: PubChem BioAssay (NCI)
Values joined by “and” are separate entries in the source; they are usually repeats but may differ in a detail not shown here. Identical values can stand only once. About 79,000 compounds went through this panel and 15% of them were active in at least one assay; those are over-represented in the sample as a whole. No stated cut-off is given here; in the data, active means growth inhibition above about 70%; inactive means the rest.

What was measured:
[1] = NCI Yeast Anticancer Drug Screen. Data for the rad50 strain (AID 155);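 further: 0% = growth of vehicle-only cultures of the same strain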; settings: S. cerevisiae rad50 strain growth inhibition, hits give high values; at 50.0 µM unless noted
Summary of the method: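 Relative growth inhibition (compound vs vehicle) was measured in yeast with a defined repair-gene alteration.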

[2] = NCI Yeast Anticancer Drug Screen. Data for the mec2-1 strain (AID 157); settings: S. cerevisiae mec2-1 strain, hits give high values; at 50.0 µM unless noted
Summary of the method: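 Test agents were screened against the mec2-1 yeast strain, with defined DNA repair or cell cycle alteration. Growth was scored as inhibition against vehicle-only controls.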

[3] = NCI Yeast Anticancer Drug Screen. Data for the sgs1 mgt1 strain (AID 161);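 further: 0% = growth of cultures given vehicle only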; settings: S. cerevisiae sgs1 mgt1 strain, hits give high values; at 50.0 µM unless noted
Summary of the method: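 Inhibition of yeast growth, normalised to vehicle-treated controls, is reported for a strain bearing genetic alterations in DNA damage repair.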

[4] = NCI Yeast Anticancer Drug Screen. Data for the cln2 rad14 strain (AID 165);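 further: 0% = growth equal to vehicle treated cultures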; settings: S. cerevisiae cln2 rad14 strain, hits give high values; at 50.0 µM unless noted
Summary of the method: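 Growth of compound-exposed yeast (cln2 rad14 genotype) measured and expressed as inhibition relative to vehicle.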

[5] = NCI Yeast Anticancer Drug Screen. Data for the bub3 strain (AID 167); settings: S. cerevisiae bub3 mutant strain, hits give high values; at 50.0 µM unless noted
Summary of the method: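 Screening used yeast with an engineered genetic alteration affecting cell cycle control. Compound-exposed cultures were compared with vehicle cultures, and reduced growth was taken as inhibition.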

[6] = NCI Yeast Anticancer Drug Screen. Data for the mlh1 rad18 strain (AID 175); settings: S. cerevisiae mlh1 rad18 strain growth inhibition, hits give high values; at 50.0 µM unless noted
Summary of the method: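 In this whole-cell yeast screen, a strain with altered DNA damage repair is challenged with compound, and its growth is measured against matched vehicle-treated controls.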

Measured: growth inhibition

C1CCN(CCC2CCNCC2)CC1
inactive: [1] -5.4% | [2] -18.3% | [3] -12.1% | [4] 1.8% | [5] 7.65% | [6] -1.6%

CCCCCCNC(=O)CCN(C(=O)O)S(=O)(=O)c1ccc(NC(=O)c2ccccc2)cc1
inactive: [1] 11.7% | [2] -3.45% | [3] 8.6% | [4] 17.7% | [5] 7.4% | [6] -1.45%

O=C(O)CCCCCCC(=O)O
inactive: [1] 2.1% | [2] -4.85% | [3] 2.85% | [4] 2.95% | [5] 0.9% | [6] -2.3%

COc1cc2c(cc1OC)C(C(N)=O)NCC2 (configuration not stated)
inactive: [1] 10.2% | [2] -35.8% | [3] 25.6% | [4] 12.2% | [5] -7% | [6] 17.6%

CCOc1ccc(OCC)c(NC=O)c1
inactive: [1] -9% | [2] -20.1% | [3] -6.75% | [4] 8.4% | [5] -11.8% | [6] 2.95%

COCc1ccc2c(c1)C(O)NC(=O)O2 (configuration not stated)
inactive: [1] 4.75% | [2] -4.05% | [3] 13.3% | [4] -28.2% | [5] -8.55% | [6] 16.1%

CCNc1ncnc2ncn(C)c12
inactive: [1] 18.9% | [2] -6.9% | [3] 15.1% | [4] 12.6% | [5] 15.1% | [6] -0.5%

C/C(=N\NC(=S)Nc1ccccc1)[C@H]1C2CCC(C2)C1C/C=C\CCCC(=O)O (some centres not stated)
inactive: [1] 26.1% | [2] 17.3% | [3] 25.9% | [4] 48.1% | [5] 37.5% | [6] 13.4%

CCOC(=O)c1cnc(NN)[nH]c1=O
inactive: [1] -5.3% | [2] -4.9% | [3] -10.6% | [4] -46.4% | [5] -13.8% | [6] -4.65%

CN1c2ccccc2N(C(=O)c2ccc(Cl)cc2)C(CC(=O)O)c2cccn21 (configuration not stated)
inactive: [1] 43.1% | [2] 31.1% | [3] 23.3% | [4] 44.8% | [5] 38.5% | [6] 29.2%

COc1ccc(-n2c(N)c(C#N)[nH]c2=O)cc1
inactive: [1] -8.7% | [2] -36.1% | [3] -14% | [4] -11.8% | [5] 6.05% | [6] -21.3%

O=C(CNC(=O)C(CSC(c1ccccc1)c1ccccc1)NC(=O)C(CSC(c1ccccc1)(c1ccccc1)c1ccccc1)NC(=O)OCc1ccccc1)OC(c1ccccc1)c1ccccc1 (configuration not stated)
inactive: [1] 4.15% | [2] 3.1% | [3] -6.25% | [4] -4.25% | [5] -1.85% | [6] 20.7%

COC(=O)C(Cc1ccccc1)N=Cc1c(O)c(O)c(C(C)C)c2cc(C)c(-c3c(C)cc4c(C(C)C)c(O)c(O)c(C=NC(Cc5ccccc5)C(=O)OC)c4c3O)c(O)c12 (configuration not stated)
inactive: [1] 19.7% | [2] 9.7% | [3] 11.7% | [4] 17.1% | [5] 16.1% | [6] 4.75%

Cc1ccc(S(=O)(=O)OC2CSS(=O)CC2OS(=O)(=O)c2ccc(C)cc2)cc1 (configuration not stated)
inactive: [1] 12.8% | [2] -3.15% | [3] 4.45% | [4] 19.1% | [5] -1.4% | [6] 21.1%

c1ccc(N=NC2(c3ccccc3)CC(c3ccccc3)=NN(c3ccccc3)C2NNc2ccccc2)cc1 (configuration not stated)
inactive: [1] 53% | [2] 7.8% | [3] 23.8% | [4] 17.7% | [5] 6.75% | [6] 31.7%

Cc1ccc(OC(=O)Oc2ccc(C)cc2)cc1
inactive: [1] 18.8% | [2] 1.9% | [3] 4.35% | [4] -6.9% | [5] 7.05% | [6] 18%

COc1c2c(c(OC)c3c(=O)cc(C/C(=N/NC(=O)C[n+]4ccccc4)C(=O)Nc4cc(C)ccc4C)oc13)OCO2
inactive: [1] -13.4% | [2] -6.65% | [3] -18.1% | [4] 5.6% | [5] -3.15% | [6] -0.3%

CCOC(=O)c1cc(C(O)C(O)C(O)CO)oc1C (configuration not stated)
inactive: [1] 14.6% | [2] 2.1% | [3] -6.45% | [4] -13.1% | [5] 21.9% | [6] 18.1%

C=C1C(=O)OC2CC(C)C(/C=C/C(C)=O)=CCC12 (configuration not stated)
inactive: [1] -7.45% | [2] -7.6% | [3] -19.9% | [4] -12.5% | [5] -43% | [6] -99.8%

Nc1ccc(OCc2ccccc2)cc1[N+](=O)[O-]
inactive: [1] 6.4% | [2] -30.8% | [3] 11.3% | [4] 14.5% | [5] -4.45% | [6] 21%

COc1cc(NC(C)=O)c2c(c1)SCC(=O)N2
inactive: [1] 3.2% | [2] -34.5% | [3] -3.7% | [4] 5.2% | [5] 24% | [6] 1.4%

CC(C)CC(C(=O)NC1CCCCC1)N1C(=O)c2ccccc2C1=O (configuration not stated)
inactive: [1] -17.1% | [2] 1.9% | [3] -4.3% | [4] -8.2% | [5] -4.4% | [6] 20.7%

Cc1c(Cl)cccc1NC(=O)COc1ccc(Cl)cc1
inactive: [1] 16.4% | [2] 9.4% | [3] 4.2% | [4] -3.7% | [5] 6.5% | [6] 4.05%

O=S(=O)(O)c1ccc(N=Nc2ccc(O)cc2)cc1
inactive: [1] -15.8% and 28.8% | [2] -27.9% and -10.4% | [3] -10.1% | [4] -53.9% | [5] 3.7% | [6] -17.4% and 8.65%

COc1ccc2c(c1)OC[C@@H]1c3cc(NC(=O)c4ccccc4)c(OCc4ccccc4)cc3N(S(=O)(=O)c3ccccc3)[C@H]21
inactive: [1] -23.9% | [2] -13.9% | [3] -2.1% | [4] -2.5% | [5] -9% | [6] 9.4%

CCOC(=O)c1ccc(NC(=S)NC(=O)C(C)Oc2ccccc2)cc1 (configuration not stated)
inactive: [1] -10.9% | [2] 40% | [3] 44.8% | [4] -21.2% | [5] 37.8% | [6] 25.2%

COc1ccc(C2=NC(CO)[C@H](c3ccccc3)O2)cc1OC (some centres not stated)
inactive: [1] 2.35% | [2] -13.2% | [3] 8.05% | [4] 17.4% | [5] -3.75% | [6] -7.15%

O=C1NC(N/N=C\C(O)C(O)C(O)CO)=N/C1=C/c1ccc(Cl)cc1 (configuration not stated)
inactive: [1] 43.2% and 45.5% | [2] 37% and 43% | [3] 44.8% and 35.1% | [4] 36.8% and 26.8% | [5] 38.1% and 43% | [6] 14.8% and 38.6%

Cc1cn(C2CC(O)C(CO)O2)c(=O)nc1N1CCSCC1 (configuration not stated)
inactive: [1] 2.5% | [2] -7.05% | [3] -2.6% | [4] -32.8% | [5] -12% | [6] -8.8%

Cn1nc2ccc3nccc(N4CCN(CCO)CC4)c3c2n1
inactive: [1] -25.6% | [2] -6.9% | [3] -21.6% | [4] -17.1% | [5] -8.45% | [6] -15%

C=C1C[C@@H](O)C[C@@]2(C)C[C@@H]3OC(=O)C(=C)[C@@H]3C[C@H]12
inactive: [1] -5.9% | [2] -3% | [3] 16.2% | [4] 14.2% | [5] -16.6% | [6] 19.9%

C/C(=N/O)c1ccncc1
inactive: [1] 1.15% | [2] -3% | [3] 1.65% | [4] 11.2% | [5] 16.1% | [6] -6.9%

COc1ccccc1/C=C1\SC(=S)NC1=O
inactive: [1] -44.6% | [2] -36.9% | [3] -38.2% | [4] -14.6% | [5] -17.8% | [6] -40.1%

O=c1[nH]c(=O)c2nc3c(=O)[nH]c(=O)[nH]c3nc2[nH]1
inactive: [1] -14.2% | [2] -21.1% | [3] 0.95% | [4] -5.95% | [5] 2.65% | [6] -27.1%

CCOC(=O)N1CCN(C(=O)CC(C)=O)CC1
inactive: [1] 2.35% | [2] -32.5% | [3] -0.15% | [4] 19.1% | [5] 4.45% | [6] 16.6%

OC(CCN1CC2CCC(CC2)C1)(Cc1ccccc1)c1cccs1 (configuration not stated)
inactive: [1] 6.75% | [2] 2.7% | [3] 21.1% | [4] 11.2% | [5] 17.1% | [6] 32.5%

COc1ccc(/C(=N\NC(=S)NN)C(c2ccc(OC)cc2)C2C(=O)Oc3ccccc32)cc1 (configuration not stated)
inactive: [1] 13.4% | [2] 5.85% | [3] 38.4% | [4] -9.3% | [5] 12.7% | [6] 2.85%
